One assay has as its system HCC1937. Nature of the assay: relative cell viability, compound alone, vs DMSO (fraction of DMSO control); higher = less growth inhibition. Conditions: 72 h.
In a further assay the test system is MDA-MB-231. The description is as above. Conditions: 72 h.

Structures can show the parent of a compound that is named as a salt.
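Further: viability read out with the CCK-8 kit in 96-well plates, screening a set of 303 compounds acting on lipid metabolism targets.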

For the compound `CN(CCOc1ccc(CC2SC(=O)NC2=O)cc1)c1ccccn1` (stereo unspecified) [Rosiglitazone HCl], the relative cell viability with HCC1937 amounted to 0.781; in the assay with MDA-MB-231 it was 0.947.

As to `Nc1ncnc2c1ncn2C1OC(COP(=O)(O)O)C(O)C1O` (stereo unspecified) [Adenosine 5'-monophosphate monohydrate], the relative cell viability was 1.09 with HCC1937 and 1.03 with MDA-MB-231.

With `O=C(Nc1ccccc1)c1cc([N+](=O)[O-])ccc1Cl`, the relative cell viability with HCC1937 worked out at 1.08; in the assay on MDA-MB-231, 1.03.

With `O=C(CCCCc1ccc2c(c1)OCO2)N1CCCCC1`, the relative cell viability in the assay on HCC1937 stood at 0.608; in the assay on MDA-MB-231 it was 0.838.

`O=C(Nc1cccnn1)N1CCC(=Cc2cccc(Oc3ccc(C(F)(F)F)cn3)c2)CC1`: the relative cell viability was found to be 1.15 with HCC1937 and 0.987 in the assay with MDA-MB-231.

With `NC(=O)c1ncn([C@@H]2O[C@H](CO)[C@@H](O)[C@H]2O)c1N` [AICAR (Acadesine)], the relative cell viability in the assay with HCC1937 was found to be 0.804; with MDA-MB-231, 0.892.

On to `O=C(OC(C(F)(F)F)C(F)(F)F)N1CCC(C(O)(c2ccc3c(c2)OCO3)c2ccc3c(c2)OCO3)CC1`, for which the relative cell viability was 1.06 in the assay on HCC1937 and 0.855 in the assay on MDA-MB-231.

Turning to `O=C(O)c1cccc(N=Nc2c(O)[nH]c3ccc(S(=O)(=O)NCc4ccc(F)cc4)cc23)c1`, the figures for the relative cell viability in the assay on HCC1937 and in the assay with MDA-MB-231 were 0.885 and 0.938, respectively.

Take `COc1ccc(-c2coc3cc(OC)ccc3c2=O)cc1` [4',7-Dimethoxyisoflavone]: the relative cell viability stood at 0.486 in the assay on HCC1937 and 0.693 in the assay with MDA-MB-231.

Consider `C=C(C)[C@@H]1CC[C@]2(C)CC[C@]3(C)[C@H](CC[C@@H]4[C@@]5(C)CCC(=O)C(C)(C)[C@@H]5CC[C@]43C)[C@@H]12`, for which the relative cell viability came out at 1.04 in the assay on HCC1937 and 1.08 in the assay with MDA-MB-231.

Take `Cc1cc(=O)oc2c(O)c(O)ccc12` [7,8-Dihydroxy-4-methylcoumarin]: the relative cell viability in the assay with HCC1937 amounted to 0.911; in the assay with MDA-MB-231 it was 1.02.

With `CC(C)=CCC[C@](C)(O)[C@H]1CC[C@]2(C)[C@@H]1[C@H](O)C[C@@H]1[C@@]3(C)CC[C@H](O)C(C)(C)[C@@H]3[C@@H](O)C[C@]12C` [(20S)-Protopanaxatriol], the relative cell viability in the assay with HCC1937 is 1.24; with MDA-MB-231 it was 1.

Take `O=C(CCCCCCCC(=O)NCCO)NCCO` [Adelmidrol]: the results for the relative cell viability with HCC1937 and in the assay on MDA-MB-231 were 1.16 and 1.04, respectively.

Take `N=C(N)NCCC(=O)O` [3-Guanidinopropionic Acid]: the results for the relative cell viability with HCC1937 and with MDA-MB-231 were 0.734 and 0.94, respectively.

For `C=CCc1ccc(O)c(-c2cc(CC=C)ccc2O)c1` [Magnolol], the values for the relative cell viability in the assay on HCC1937 and in the assay with MDA-MB-231 were 1 and 0.968, respectively.

Turning to `CCCc1c(-c2ccccc2)[nH]n(-c2ccccn2)c1=O` [APX-115 free base], the relative cell viability in the assay on HCC1937 is 0.838; in the assay with MDA-MB-231 it was 0.835.

With `COc1ccc(N(C(=O)Nc2c(C)cccc2C)c2cc(Nc3ccc(N4CCN(C)CC4)cc3)ncn2)c(OC)c1`, the relative cell viability in the assay with HCC1937 turned out to be 0.915; in the assay with MDA-MB-231, 1.11.

On to `COc1ccc2[nH]cc(CCNC(C)=O)c2c1` [Melatonine], for which the results for the relative cell viability in the assay with HCC1937 and in the assay on MDA-MB-231 were 0.76 and 0.783, respectively.

Regarding `CC(C)(C)N1C(=O)C(Nc2ccc(N3CCCCC3)cc2)=C(c2ccccc2)S1(=O)=O`, the relative cell viability with HCC1937 came to 1.15; in the assay with MDA-MB-231, 0.947.

Regarding `CC(C)(Oc1ccc(C(=O)c2ccc(Cl)cc2)cc1)C(=O)O` [Fenofibric acid], the relative cell viability with HCC1937 amounted to 0.686; with MDA-MB-231, 0.842.

Consider `CCOP(=O)(OCC)C(=Cc1cc(C(C)(C)C)c(O)c(C(C)(C)C)c1)P(=O)(OCC)OCC`, for which the relative cell viability in the assay with HCC1937 came to 0.631; in the assay with MDA-MB-231 it was 0.779.

Take `O=c1c(-c2ccc(O)cc2)coc2cc(O)ccc12` [Daidzein]: the relative cell viability was found to be 1.13 in the assay with HCC1937 and 0.863 with MDA-MB-231.

On to `CCCCCCS(=O)(=O)NC(=O)c1ccc(CSCc2ccc(-c3ccccc3)cc2)cc1`, for which the relative cell viability in the assay on HCC1937 came to 0.938; in the assay on MDA-MB-231 it was 0.91.

As to `CN(C)C(=N)NC(=N)N` [Metformin], the relative cell viability with HCC1937 came to 0.646; with MDA-MB-231, 0.93.

With `C[C@]12C=CC(=O)N[C@@H]1CC[C@@H]1[C@@H]2CC[C@]2(C)[C@@H](C(=O)Nc3cc(C(F)(F)F)ccc3C(F)(F)F)CC[C@@H]12` [Dutasteride], the relative cell viability with HCC1937 worked out at 0.798; in the assay on MDA-MB-231 it was 0.777.

Turning to `C[C@H](CCOc1cccc(CC(=O)O)c1)N(Cc1cccc(C(F)(F)F)c1Cl)CC(c1ccccc1)c1ccccc1` [RGX-104 free Acid], the relative cell viability was 0.613 in the assay on HCC1937 and 0.863 in the assay with MDA-MB-231.

In the case of `COc1ccc(-n2c(SCCCN3C(=O)c4cccc5cccc(c45)C3=O)nnc2-c2ccncc2)cc1`, the relative cell viability amounted to 0.661 with HCC1937 and 0.877 with MDA-MB-231.

With `CC(C)c1onc(-c2c(Cl)cccc2Cl)c1COc1ccc(/C=C/c2cccc(C(=O)O)c2)c(Cl)c1`, the relative cell viability amounted to 1.03 in the assay with HCC1937 and 0.968 with MDA-MB-231.

With `CCC(=O)Nc1cccc(Oc2nc(Nc3ccc(N4CCN(C)CC4)cc3OC)ncc2Cl)c1`, the relative cell viability stood at 0.48 in the assay on HCC1937 and 0.559 in the assay with MDA-MB-231.

Turning to `CC[C@H](C)C(=O)O[C@H]1C[C@H](O)C=C2C=C[C@H](C)[C@H](CC[C@@H](O)C[C@@H](O)CC(=O)O)[C@H]21` [Pravastatin sodium], the relative cell viability with HCC1937 worked out at 0.918; in the assay on MDA-MB-231 it was 0.964.

Turning to `N#Cc1ccc(Oc2cccc(NC(=O)Nc3ccc(Cl)c(C(F)(F)F)c3)c2)cc1`, the results for the relative cell viability in the assay with HCC1937 and in the assay on MDA-MB-231 were 0.1 and 0.276, respectively.

With `CCC(=O)O[C@]1(C(=O)SCF)[C@H](C)C[C@H]2[C@@H]3C[C@H](F)C4=CC(=O)C=C[C@]4(C)[C@@]3(F)[C@@H](O)C[C@@]21C` [Fluticasone propionate], the relative cell viability with HCC1937 was 1.34; in the assay on MDA-MB-231, 0.813.

Regarding `CC1=C(C)C(=O)C(C(CCCCCC(=O)O)c2ccccc2)=C(C)C1=O` (stereo unspecified) [Seratrodast], the relative cell viability in the assay with HCC1937 amounted to 1.37; with MDA-MB-231, 0.809.

These data come from the supplement of paper PMC9492666.
